The source of these data is PubChem BioAssay.

A number with no mark means an inactive call. For some assays here: Results with a measured potency or affinity are listed apart. Active and inactive are the calls of the source. Unless noted, no rule for the calls is given here.

A short description of assay [1]: antimalarial activity against Dd2 strain (AID 2302;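 active = growth inhibition above 50% at the single 2 µM test dose, taken to imply half-maximal potency below 2 µM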;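 also: 0% = DMSO untreated growth and 100% = chloroquine plus artemisinin killed control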). As to conditions: P. falciparum Dd2 in RBCs, LDH growth readout, 72 h; at 2 µM; stronger effect = higher value.
The nature of assay [2]: HepG2 cytotoxicity, primary screen, cytotoxicity control for P. falciparum antimalarial project, cell-based, ATP luminescence (AID 2303;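 active = inhibition above 50%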;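 also: 0% = DMSO wells and 100% = digitonin-killed cells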). As to conditions: HepG2 viability, 24-48 h, at 10 µM, stronger effect = higher value.
Assay [3] deals with L-lactate dehydrogenase (Plasmodium falciparum (isolate CDC / Honduras)) (UniProt Q27743). Nature of the assay: PfLDH activity inhibition – cell lysate, 3D7 strain, counter-screen for P. falciparum growth inhibition project (AID 2304).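 Also: 0% = vehicle and 100% = reference inhibitor.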 The settings on record: P. falciparum 3D7 crude extract, LDH APAD/NBT absorbance; at 2 µM; stronger effect = higher value. Background: Counterscreens check selectivity or assay interference.

Assay [4] is described as follows: inhibition of 3D7 malaria parasite growth – strain 3D7 (AID 2306).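 Also: 0% = DMSO wells and 100% = chloroquine plus artemisinin control wells.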 As to conditions: P. falciparum 3D7 erythrocytic growth, LDH absorbance, 72 h; at 2 µM; stronger effect = higher value.
Assay [5] has as its target Calcium-dependent protein kinase 1 (Plasmodium falciparum (isolate 3D7)) (UniProt P62344). Nature of the assay: PfCDPK1 kinase inhibitors, biochemical, TCAMS library (AID 1159585; cut-off not given, nearly all actives have IC50 up to about 0.98 µM;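 also: inhibitors leave more ATP so luminescence rises with inhibition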). As to conditions: recombinant PfCDPK1, Kinase-Glo ATP depletion luminescence. In general terms: Kinase-Glo measures the ATP left after a reaction by luminescence.
Assay [6] addresses Plasmodium falciparum protein kinase 6 (PK6, PF3D7_1337100) (UniProt Q8IDW1). Nature of the assay: PfPK6 kinase inhibitors, biochemical, TCAMS library (AID 1159586). As to conditions: recombinant PfPK6, Kinase-Glo ATP depletion luminescence.
Assay [7] addresses Protein kinase 7 (PK7), Plasmodium falciparum 3D7 (PF3D7_0213400) (UniProt Q7YTF7). Nature of the assay: inhibition of Plasmodium PK7 catalytic activity – biochemical, TCAMS antimalarial set, Kinase-Glo luminescence (AID 1159587). As to conditions: recombinant PfPK7, Kinase-Glo ATP depletion luminescence.
The target of assay [8] is Calcium-dependent protein kinase 4 (Plasmodium falciparum (isolate 3D7)) (UniProt Q8IBS5). Nature of the assay: PfCDPK4 kinase inhibitors, biochemical, TCAMS library (AID 1159588; cut-off not given, nearly all actives have IC50 up to about 0.91 µM). The settings on record: recombinant PfCDPK4, Kinase-Glo ATP depletion luminescence.

Usually inhibition stands for the relative decrease from the control value, in per cent.

Chain of Protein kinase 7 (PK7), Plasmodium falciparum 3D7 (PF3D7_0213400) (Q7YTF7 1-343): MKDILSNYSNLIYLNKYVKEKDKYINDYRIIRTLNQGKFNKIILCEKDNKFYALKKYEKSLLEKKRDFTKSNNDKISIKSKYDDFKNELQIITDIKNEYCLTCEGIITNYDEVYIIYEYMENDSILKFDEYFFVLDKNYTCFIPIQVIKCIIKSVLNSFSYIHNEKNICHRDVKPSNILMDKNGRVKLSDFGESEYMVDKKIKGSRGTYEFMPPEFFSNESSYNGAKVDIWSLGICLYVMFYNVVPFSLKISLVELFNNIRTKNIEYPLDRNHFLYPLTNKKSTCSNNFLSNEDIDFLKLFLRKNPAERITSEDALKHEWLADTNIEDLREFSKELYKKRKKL
Chain of Calcium-dependent protein kinase 1 (Plasmodium falciparum (isolate 3D7)) (P62344 whole entry, looked up): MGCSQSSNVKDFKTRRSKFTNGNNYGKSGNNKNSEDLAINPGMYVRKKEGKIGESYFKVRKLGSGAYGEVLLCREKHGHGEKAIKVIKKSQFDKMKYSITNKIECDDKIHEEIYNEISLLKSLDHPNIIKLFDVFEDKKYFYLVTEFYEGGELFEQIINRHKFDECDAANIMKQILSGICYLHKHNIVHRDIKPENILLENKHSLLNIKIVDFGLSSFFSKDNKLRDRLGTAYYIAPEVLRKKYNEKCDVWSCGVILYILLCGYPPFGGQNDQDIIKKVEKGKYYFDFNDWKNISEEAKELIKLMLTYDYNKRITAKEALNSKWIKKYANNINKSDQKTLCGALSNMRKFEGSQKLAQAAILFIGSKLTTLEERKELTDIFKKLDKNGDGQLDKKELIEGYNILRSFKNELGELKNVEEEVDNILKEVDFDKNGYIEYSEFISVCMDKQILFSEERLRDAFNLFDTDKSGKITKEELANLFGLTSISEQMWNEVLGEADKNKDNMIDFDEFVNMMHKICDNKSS
Chain of Plasmodium falciparum protein kinase 6 (PK6, PF3D7_1337100) (Q8IDW1 1-305): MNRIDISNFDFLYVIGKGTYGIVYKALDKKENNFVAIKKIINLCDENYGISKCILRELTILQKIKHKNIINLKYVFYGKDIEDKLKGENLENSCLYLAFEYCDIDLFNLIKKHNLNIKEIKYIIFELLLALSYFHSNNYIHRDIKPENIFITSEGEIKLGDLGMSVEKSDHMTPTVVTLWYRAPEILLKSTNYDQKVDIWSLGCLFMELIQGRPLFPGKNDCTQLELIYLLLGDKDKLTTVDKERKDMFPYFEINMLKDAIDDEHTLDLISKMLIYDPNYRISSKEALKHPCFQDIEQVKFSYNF
Chain of L-lactate dehydrogenase (Plasmodium falciparum (isolate CDC / Honduras)) (Q27743 whole entry, looked up): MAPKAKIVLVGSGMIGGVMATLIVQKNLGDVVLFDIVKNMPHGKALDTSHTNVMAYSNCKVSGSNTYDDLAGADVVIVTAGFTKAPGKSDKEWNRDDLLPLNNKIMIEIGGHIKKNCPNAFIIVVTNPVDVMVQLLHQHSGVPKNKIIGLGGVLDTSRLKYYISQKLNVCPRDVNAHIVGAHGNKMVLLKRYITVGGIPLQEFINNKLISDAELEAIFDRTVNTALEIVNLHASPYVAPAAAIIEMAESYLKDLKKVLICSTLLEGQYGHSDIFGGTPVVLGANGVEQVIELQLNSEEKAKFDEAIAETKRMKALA
Chain of Calcium-dependent protein kinase 4 (Plasmodium falciparum (isolate 3D7)) (Q8IBS5 whole entry, looked up): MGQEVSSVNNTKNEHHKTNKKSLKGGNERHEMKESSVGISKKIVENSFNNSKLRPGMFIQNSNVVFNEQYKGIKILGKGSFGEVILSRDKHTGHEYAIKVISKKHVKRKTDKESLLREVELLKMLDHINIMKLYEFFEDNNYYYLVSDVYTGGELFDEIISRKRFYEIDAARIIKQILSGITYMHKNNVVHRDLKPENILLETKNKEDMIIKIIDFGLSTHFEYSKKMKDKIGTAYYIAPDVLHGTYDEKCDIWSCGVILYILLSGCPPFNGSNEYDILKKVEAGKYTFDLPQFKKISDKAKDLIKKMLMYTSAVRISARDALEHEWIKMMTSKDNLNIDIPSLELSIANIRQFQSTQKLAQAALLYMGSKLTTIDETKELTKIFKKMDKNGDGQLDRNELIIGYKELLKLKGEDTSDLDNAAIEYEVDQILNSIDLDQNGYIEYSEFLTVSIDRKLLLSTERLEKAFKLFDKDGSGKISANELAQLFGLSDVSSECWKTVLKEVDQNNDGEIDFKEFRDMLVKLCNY

With `CNC(=O)c1cnc(Nc2ccc(OCC(O)CN(C)C)cc2)nc1Nc1cccc(OC)c1` (configuration not stated), the growth inhibition is 97% (active) in assay [1] and 103% (active) in assay [4]. The inhibition is 31% in assay [2] and 1% in assay [3]. In addition, the outcome in assay [5], in assay [6], in assay [7] and in assay [8] was inactive.

On to `O=C(C1CCCC1)N1CCOC(CCN2CCC(c3ccccc3)CC2)(c2ccc(Cl)c(Cl)c2)C1` (configuration not stated), for which the growth inhibition in assay [1] is 77% (active); in assay [4] it was 88% (active). The inhibition is 16% in assay [2] and 0% in assay [3]. For the same compound, the outcome in assay [5], in assay [6], in assay [7] and in assay [8] was inactive.

As for `CS(=O)(=O)c1ccc(Nc2ncc(-c3ccc(S(C)(=O)=O)cc3)c(OCC(F)(F)F)n2)cc1`, the growth inhibition in assay [1] was 98% (active); in assay [4] it was 97% (active). For the same compound, the results for the inhibition in assay [2] and in assay [3] were -7% and -3%, respectively. For the same compound, the outcome in assay [5], in assay [6], in assay [7] and in assay [8] was inactive.

Regarding `O=C(NCC1CCN(Cc2ccsc2)C1)c1cc(-c2cccc(C(F)(F)F)c2)cs1` (configuration not stated), the growth inhibition was 15% in assay [1] and 98% (active) in assay [4]. The inhibition was 37% in assay [2] and -2% in assay [3]. For the same compound, the outcome in assay [5], in assay [6], in assay [7] and in assay [8] was inactive.

Consider `CC(C)(C)c1ccc(NC(=O)c2ccc(CN3CCCN(Cc4cccc(Cl)c4)CC3)cc2)cc1`, for which the growth inhibition in assay [1] was 7%; in assay [4], 96% (active). The inhibition in assay [2] was 43%; in assay [3], -3%. For the same compound, the result in assay [5], in assay [6], in assay [7] and in assay [8] was inactive.

`CN1CCC(N2CCN(Cc3cccc(-c4ccc(-c5nc6ccc(F)cc6[nH]5)cc4)c3)CC2)CC1`: the growth inhibition in assay [1] and in assay [4] was 100% (active) in each case. Moreover, the inhibition was 92% (active) in assay [2] and 3% in assay [3]. Also, the outcome in assay [5], in assay [6], in assay [7] and in assay [8] was inactive.

Regarding `CN(C)CC1CCCN1Cc1ccccc1-c1cnn(C)c(=O)c1Oc1cccc(C#N)c1` (configuration not stated), the growth inhibition is 15% in assay [1] and 92% (active) in assay [4]. The inhibition in assay [2] is 26%; in assay [3], 4%. For the same compound, the outcome in assay [5], in assay [6], in assay [7] and in assay [8] was inactive.

Regarding `CCCCCCCCN1CCN(CCCCCCNc2c3ccccc3nc3ccccc23)CC1`, the growth inhibition in assay [1] was 100% (active); in assay [4] it was 101% (active). Besides, the inhibition in assay [2] is 100% (active); in assay [3], -4%. The result in assay [5], in assay [6], in assay [7] and in assay [8] was inactive.

As for `CC(C)c1ccc(NC(=S)NN=Cc2ccccn2)cc1`, the results for the growth inhibition in assay [1] and in assay [4] were 98% (active) and 100% (active), respectively. Moreover, the inhibition is 47% in assay [2] and -12% in assay [3]. Moreover, the result in assay [5], in assay [6], in assay [7] and in assay [8] was inactive.

With `CC(C)(C)c1ccc(CN2CCC(NC(=O)c3ccc(-c4cccc(Cl)c4)s3)CC2)cc1`, the growth inhibition in assay [1] is 47%; in assay [4], 99% (active). The inhibition in assay [2] is 36%; in assay [3], 5%. Moreover, the result in assay [5], in assay [6], in assay [7] and in assay [8] was inactive.

Consider `CCCCNCc1ccc(-c2nc(CN(CCCN3CCN(C)CC3)C(=O)Nc3cccc(Cl)c3)cs2)cc1`, for which the growth inhibition is 73% (active) in assay [1] and 99% (active) in assay [4]. Also, the results for the inhibition in assay [2] and in assay [3] were 35% and 4%, respectively. Also, the outcome in assay [5], in assay [6], in assay [7] and in assay [8] was inactive.

With `O=C(NC1CCCc2ccccc21)[C@@H]1CCCN1C(=O)c1ccc(O)c(-c2cccc([N+](=O)[O-])c2)c1` (some centres not stated), the growth inhibition in assay [1] and in assay [4] was 99% (active) in each case. The figures for the inhibition in assay [2] and in assay [3] were -5% and 5%, respectively. Further, the result in assay [5], in assay [6], in assay [7] and in assay [8] was inactive.

With `CCN(CCCN1CCCCC1)c1cc(C)nc(Nc2ccc(Cl)cc2C)n1`, the growth inhibition was 46% in assay [1] and 95% (active) in assay [4]. In addition, the inhibition in assay [2] was 44%; in assay [3], 2%. The result in assay [5], in assay [6], in assay [7] and in assay [8] was inactive.

Regarding `CCn1c(-c2ccccc2)cc2nnc3ccccc3c21`, the growth inhibition in assay [1] was 87% (active); in assay [4] it was 92% (active). Also, the inhibition in assay [2] is 34%; in assay [3], 5%. For the same compound, the outcome in assay [5], in assay [6], in assay [7] and in assay [8] was inactive.

Consider `FC(F)(F)c1cccc(Nc2nc(-c3ccccc3)nc3ncccc23)c1`, for which the growth inhibition in assay [1] and in assay [4] was 97% (active) throughout. Further, the inhibition is 17% in assay [2] and -1% in assay [3]. Besides, the outcome in assay [5], in assay [6], in assay [7] and in assay [8] was inactive.

For the compound `O=C(NCCCN(Cc1ccc(F)cc1)c1ccccn1)C(c1cc2ccccc2o1)N1CCN(C(c2ccccc2)c2ccccc2)CC1` (configuration not stated), the growth inhibition was 53% (active) in assay [1] and 97% (active) in assay [4]. The figures for the inhibition in assay [2] and in assay [3] were 14% and 1%, respectively. Further, the outcome in assay [5], in assay [6], in assay [7] and in assay [8] was inactive.

For the compound `CCN(CC)CCCn1c(N)c(-c2nc3ccccc3[nH]2)c2nc(C#N)c(C#N)nc21`, the growth inhibition in assay [1] is 99% (active); in assay [4] it was 100% (active). Moreover, the inhibition in assay [2] was 8%; in assay [3], 2%. Also, the result in assay [5], in assay [6], in assay [7] and in assay [8] was inactive.

As to `CC(C)NCc1cc(Nc2ccnc3cc(Cl)ccc23)ccc1O`, the growth inhibition in assay [1] was 100% (active); in assay [4] it was 102% (active). In addition, the inhibition in assay [2] is 27%; in assay [3], 6%. For the same compound, the outcome in assay [5], in assay [6], in assay [7] and in assay [8] was inactive.

For the compound `COc1cccc(NC(=O)c2nc(N3CCN(c4ccncc4)CC3)ccc2Cl)c1`, the growth inhibition is 65% (active) in assay [1] and 97% (active) in assay [4]. In addition, the values for the inhibition in assay [2] and in assay [3] were 14% and 1%, respectively. In addition, the outcome in assay [5], in assay [6], in assay [7] and in assay [8] was inactive.
